Consider six compounds from PubChem BioAssay (Tox21).

SMILES strings stand for the structures. Values joined by “and” are separate entries in the source; they are usually repeats but may differ in a detail not shown here. Equal values may be shown once. Inconclusive results are not listed. The source holds several records for some structures; these can differ, active in one and inactive in another. Active and inactive are the calls of the source. Unless noted, calls follow the shape of the dose curve; as a rule, active = well fitted curve in the direction sought with a large enough effect in the repeat runs; inconclusive = weak or mixed curves; inactive = no such curve, though single readings can be large; an effect the other way counts as inactive or inconclusive.

Assay [1] can be described thus: qHTS assay to identify small molecule phospholipidosis (PLD) inducers (AID 1259344; active = well fitted curve in the direction sought with a large enough effect; an effect the other way counts as inactive or inconclusive). The method in brief: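 After 4 h attachment on collagen I, HepG2 cells were dosed with compound alongside LipidTOX Red, kept 24 h at 37 C, fixed, and imaged for lamellar phospholipid pits.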
Assay [2] can be described thus: qHTS assay to identify small molecule HDAC inhibitors (AID 1259364).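 Also: wild-type HCT-116 cells with endogenous class I/II HDAC activity; top concentration of the series differs between compounds; nearly all actives have a fitted effect of over 45% in size.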 The method in brief: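 After a 2 hr compound incubation (37C, 5% CO2), HCT-116 cells seeded at 1,500/well the day before received HDAC-Glo reagent; signal read as luminescence after 30 min at room temperature.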
Background: Quantitative high-throughput screening tests each substance at several concentrations.

Assay [3] can be described thus: qHTS assay to identify small molecule HDAC inhibitors - cell viability counter screen (AID 1259365). Also: series mostly up to about 92 µM; nearly all actives have a fitted effect of over 50% in size. The method in brief: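 HCT-116 wild-type, overnight attachment; 2hr drug exposure, 37C; CellTiter-Glo luminescent ATP readout after 30min RT.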
Assay [4] can be described thus: qHTS assay to identify small molecule agonists of the sonic hedgehog signaling (Shh) pathway - cell viability counter screen (AID 1259366). Also: nearly all actives have a fitted effect of over 50% in size. A digest of the protocol: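 Compounds in DMSO were pin-transferred onto 3T3 Gli1-Luc cells that had settled 4hr; plates then stood 24hr at 37C and 5% CO2. One hour before the end, CellTiter-Fluor was added and fluorescence recorded.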

Assay [5] is described as follows: qHTS assay to identify small molecule antagonists of the sonic hedgehog signaling (Shh) pathway - cell viability counter screen (AID 1259367). Also: nearly all actives have a fitted effect of over 55% in size. The method in brief:
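Conditioned medium drove Shh signaling in 3T3 Gli1-Luc cells exposed to compounds at 37C and 5% CO2. Viability was determined from CellTiter-Fluor fluorescence, with reagent incubated 1 hr after 23 hr of treatment.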

Assay [6] in a line: qHTS assay to identify small molecule agonists of the sonic hedgehog signaling (Shh) pathway (AID 1259368; calls by dose curve;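 also: NIH/3T3-derived 3T3Gli1-Luc cells carrying a stable Gli1-driven firefly luciferase reporter; series mostly up to about 92 µM; nearly all actives have a fitted effect of over 15% in size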). The method in brief:
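Stable NIH/3T3 Gli1-Luc reporter clone; 24 hr cpd exposure after a 4 hr settling period; luminescence endpoint.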

The nature of assay [7]: qHTS assay to identify small molecule antagonists of the sonic hedgehog signaling (Shh) pathway (AID 1259369; calls by dose curve; also: nearly all actives have a fitted effect of over 45% in size; also: potency is read from the fitted curve at half-maximal effect). The method in brief: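 Gli1 transcriptional reporter (firefly Luc) in NIH/3T3 background, conditioned-medium activated. 24hr exposure, luminescence endpoint.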
A short description of assay [8]: qHTS assay to identify small molecule agonists of the androgen receptor (AR) signaling pathway in the presence of an antagonist - cell viability counter screen (AID 1259379). Also: nearly all actives have a fitted effect of over 25% in size. Also: potency is read from the fitted curve at half-maximal effect. A digest of the protocol:
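Counter screen for cell viability run in parallel with the AR agonist-mode luciferase assay. MDA-kb2 cells were co-treated with nilutamide (3.0uM final) and compounds, then incubated 16 hr at 37C, and CellTiter-Fluor fluorescence was measured.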

Assay [9] is described as follows: qHTS assay to identify small molecule agonists of the estrogen receptor beta (ER-beta) signaling pathway - cell viability counter screen (AID 1259380). Also: nearly all actives have a fitted effect of over 30% in size. Also: potency is read from the fitted curve at half-maximal effect. The method in brief: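 In this qHTS counter screen, HEK293T cells carrying an ER-beta/UAS beta-lactamase reporter, grown in 2% charcoal-stripped FBS, received compound for 16 hr; ATP-based CellTiter-Glo luminescence was then read after 30 min at room temperature.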

Assay [10] in a line: qHTS assay to identify small molecule antagonists of the estrogen receptor beta (ER-beta) signaling pathway - cell viability counter screen (AID 1259382). Also: series mostly up to about 92 µM; nearly all actives have a fitted effect of over 55% in size. The method in brief:
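HEK293T ER-beta-UAS-bla, 2% charcoal-stripped FBS; compounds + 1nM E2 16 hr 37C; CellTiter-Glo luminescence, 30 min RT.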

Assay [11] can be described thus: qHTS assay to identify small molecule agonists or antagonists of the thyroid stimulating hormone receptor (TSHR) signaling pathway - wild type cell line counter screen (AID 1259384; calls by dose curve). A digest of the protocol:
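Wild-type HEK293 cells were plated 18 h at 37 C/5% CO2, pin-dosed with compound plus Ro20-1724 medium, held 30 min at room temperature, then given cAMP-d2 and anti-cAMP-cryptate; fluorescence was read after 1 h. Fifteen concentrations, triplicate.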

Assay [12] has as its target Thyrotropin receptor (Homo sapiens) (UniProt P16473). Kind of assay: qHTS assay to identify small molecule antagonists of the thyroid stimulating hormone receptor (TSHR) signaling pathway (AID 1259385; calls by dose curve; also: nearly all actives have a fitted effect of over 20% in size). A digest of the protocol:
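TSHR-HEK293 cells were plated and held 18 h at 37C/5% CO2, then given compound plus Ro20-1724 and stimulated with TSH at 1.5 ng/mL final. After 30 min at room temperature, cAMP was detected with cAMP-d2/anti-cAMP-cryptate (1 h) by fluorescence.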

Assay [13] in a line: qHTS assay to identify small molecule agonists of the estrogen receptor alpha (ER-alpha) signaling pathway in the presence of an antagonist - cell viability counter screen (AID 1259386).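 Also: series mostly up to about 92 µM; cells exposed to compounds for 22 h at 37 °C before the viability read; nearly all actives have a fitted effect of over 30% in size.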 The method in brief:
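Steps: 5-day stripped-FBS culture; seed and incubate 24hr; add ICI-182,780 (10.0nM final); pin 15-point compound titration; incubate 22hr at 37C; add CellTiter-Fluor at 21hr; read fluorescence.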

Assay [14] addresses Progesterone receptor (Homo sapiens) (UniProt P06401). As to the kind of experiment: qHTS assay to identify small molecule agonists of the progesterone receptor (PR) signaling pathway (AID 1346784; calls by dose curve; also: nearly all actives have a fitted effect of over 30% in size). The method in brief:
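Fluorescence from LiveBLAzer B/G FRET substrate cleavage (2 hr, RT) reported PR activation in PR-UAS-bla HEK 293T cells treated 16 hr at 37C/5% CO2 with compounds; medium contained 2% charcoal-stripped FBS.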

In assay [15] the target is Estrogen receptor (Homo sapiens) (UniProt P03372). Kind of assay: qHTS assay to identify small molecule antagonists of the estrogen receptor alpha (ER-alpha) signaling pathway using the BG1 cell line in the presence of 0.1 nM 17-beta-estradiol (AID 1259244). Also: nearly all actives have a fitted effect of over 50% in size. A digest of the protocol: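 Seeding of stripped-serum-adapted VM7Luc4E2 cells, 24 h attachment, compound transfer, then 0.1 nM final 17beta-estradiol; after 22 h incubation, ONE-Glo reagent and luminescence reading.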

Assay [16] has as its target Estrogen receptor beta (Homo sapiens) (UniProt Q92731). As to the kind of experiment: qHTS assay to identify small molecule agonists of the estrogen receptor beta (ER-beta) signaling pathway (AID 1259377; active = well fitted activation curve with a large enough effect in the signal ratio in the repeat runs, not every such curve was filed as active; the % refers to the signal ratio). The method in brief:
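qHTS in ER-beta-UAS-bla HEK293T cells: 6 hr settling, then 16 hr compound at 37C, then LiveBLAzer substrate 2 h at RT before fluorescence reading.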

For assay [17] the target is unchanged. As to the kind of experiment: qHTS assay to identify small molecule antagonists of the estrogen receptor beta (ER-beta) signaling pathway (AID 1259378; active = well fitted inhibition curve with a large enough effect in the signal ratio in the repeat runs, not every such curve was filed as active; the % refers to the signal ratio). The method in brief: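 ER-beta-UAS-bla HEK293T (GripTite) cells in 2% charcoal-stripped FBS medium were preincubated 6 hr at 37C, dosed with compound, then stimulated with 1 nM E2 (final) for 16 hr; beta-lactamase reporter read by B/G FRET fluorescence after 2 hr substrate loading.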

The target in assay [18] is Estrogen receptor (Homo sapiens) (UniProt P03372). Kind of assay: qHTS assay to identify small molecule agonists of the estrogen receptor alpha (ER-alpha) signaling pathway in the presence of an antagonist (AID 1259383; calls by dose curve; also: nearly all actives have a fitted effect of over 15% in size; also: potency is read from the fitted curve at half-maximal effect; as to activation: top concentration of the series differs between compounds). The method in brief: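 ER-alpha agonism measured under antagonist challenge: 10.0nM ICI-182,780 (final) plus compound, 15 concentrations, 22hr, VM7Luc4E2 ERE-luciferase cells. Read by luminescence.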

Chain of Estrogen receptor beta (Homo sapiens) (Q92731 whole entry, looked up): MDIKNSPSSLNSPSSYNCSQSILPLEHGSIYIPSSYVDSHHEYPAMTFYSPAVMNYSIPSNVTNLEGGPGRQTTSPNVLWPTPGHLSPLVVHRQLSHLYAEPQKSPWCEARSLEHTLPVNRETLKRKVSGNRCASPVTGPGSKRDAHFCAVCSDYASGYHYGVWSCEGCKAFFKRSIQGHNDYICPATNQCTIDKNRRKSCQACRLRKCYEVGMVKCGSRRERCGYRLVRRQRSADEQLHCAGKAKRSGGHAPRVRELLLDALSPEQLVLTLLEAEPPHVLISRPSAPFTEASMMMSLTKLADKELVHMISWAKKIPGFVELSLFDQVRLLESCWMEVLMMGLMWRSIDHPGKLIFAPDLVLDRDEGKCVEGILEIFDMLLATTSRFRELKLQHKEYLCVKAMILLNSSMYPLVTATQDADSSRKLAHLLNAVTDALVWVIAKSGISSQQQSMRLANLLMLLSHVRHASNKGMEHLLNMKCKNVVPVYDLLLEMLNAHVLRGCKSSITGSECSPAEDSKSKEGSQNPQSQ
Chain of Thyrotropin receptor (Homo sapiens) (P16473 whole entry, looked up): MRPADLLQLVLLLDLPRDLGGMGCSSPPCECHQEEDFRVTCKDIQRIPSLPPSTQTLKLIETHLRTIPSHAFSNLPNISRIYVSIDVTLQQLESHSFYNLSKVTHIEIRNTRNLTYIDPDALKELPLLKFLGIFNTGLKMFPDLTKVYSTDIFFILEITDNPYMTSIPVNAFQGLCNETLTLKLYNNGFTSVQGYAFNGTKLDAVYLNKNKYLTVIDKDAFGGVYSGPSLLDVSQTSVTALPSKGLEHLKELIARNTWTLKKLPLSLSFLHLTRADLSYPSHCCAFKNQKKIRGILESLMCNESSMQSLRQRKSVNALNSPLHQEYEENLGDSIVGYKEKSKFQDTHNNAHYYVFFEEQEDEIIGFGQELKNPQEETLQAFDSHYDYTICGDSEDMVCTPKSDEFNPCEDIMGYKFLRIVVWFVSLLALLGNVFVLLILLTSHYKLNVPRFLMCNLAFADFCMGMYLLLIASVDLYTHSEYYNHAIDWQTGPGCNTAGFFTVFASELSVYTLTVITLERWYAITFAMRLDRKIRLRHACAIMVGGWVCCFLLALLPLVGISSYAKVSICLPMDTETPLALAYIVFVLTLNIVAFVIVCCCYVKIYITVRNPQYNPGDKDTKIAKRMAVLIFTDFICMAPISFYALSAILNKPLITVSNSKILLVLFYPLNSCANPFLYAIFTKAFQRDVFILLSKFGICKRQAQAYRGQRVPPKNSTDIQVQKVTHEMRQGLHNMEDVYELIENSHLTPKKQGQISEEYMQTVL
Chain of Estrogen receptor (Homo sapiens) (P03372 whole entry, looked up): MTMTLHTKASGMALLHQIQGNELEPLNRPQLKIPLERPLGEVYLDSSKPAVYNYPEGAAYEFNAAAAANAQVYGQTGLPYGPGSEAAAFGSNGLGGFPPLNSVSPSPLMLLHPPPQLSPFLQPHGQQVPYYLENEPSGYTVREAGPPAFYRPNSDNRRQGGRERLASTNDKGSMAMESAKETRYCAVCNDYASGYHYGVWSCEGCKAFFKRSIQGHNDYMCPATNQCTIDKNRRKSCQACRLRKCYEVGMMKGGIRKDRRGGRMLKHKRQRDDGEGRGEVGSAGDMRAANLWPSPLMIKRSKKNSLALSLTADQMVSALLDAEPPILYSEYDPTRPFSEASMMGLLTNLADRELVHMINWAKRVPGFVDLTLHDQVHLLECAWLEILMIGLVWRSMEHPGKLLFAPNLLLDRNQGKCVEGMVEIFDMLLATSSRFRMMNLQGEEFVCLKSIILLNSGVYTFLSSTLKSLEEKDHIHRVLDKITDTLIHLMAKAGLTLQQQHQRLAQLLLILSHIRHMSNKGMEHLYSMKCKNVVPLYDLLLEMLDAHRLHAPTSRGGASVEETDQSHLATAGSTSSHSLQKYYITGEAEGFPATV
Chain of Progesterone receptor (Homo sapiens) (P06401 whole entry, looked up): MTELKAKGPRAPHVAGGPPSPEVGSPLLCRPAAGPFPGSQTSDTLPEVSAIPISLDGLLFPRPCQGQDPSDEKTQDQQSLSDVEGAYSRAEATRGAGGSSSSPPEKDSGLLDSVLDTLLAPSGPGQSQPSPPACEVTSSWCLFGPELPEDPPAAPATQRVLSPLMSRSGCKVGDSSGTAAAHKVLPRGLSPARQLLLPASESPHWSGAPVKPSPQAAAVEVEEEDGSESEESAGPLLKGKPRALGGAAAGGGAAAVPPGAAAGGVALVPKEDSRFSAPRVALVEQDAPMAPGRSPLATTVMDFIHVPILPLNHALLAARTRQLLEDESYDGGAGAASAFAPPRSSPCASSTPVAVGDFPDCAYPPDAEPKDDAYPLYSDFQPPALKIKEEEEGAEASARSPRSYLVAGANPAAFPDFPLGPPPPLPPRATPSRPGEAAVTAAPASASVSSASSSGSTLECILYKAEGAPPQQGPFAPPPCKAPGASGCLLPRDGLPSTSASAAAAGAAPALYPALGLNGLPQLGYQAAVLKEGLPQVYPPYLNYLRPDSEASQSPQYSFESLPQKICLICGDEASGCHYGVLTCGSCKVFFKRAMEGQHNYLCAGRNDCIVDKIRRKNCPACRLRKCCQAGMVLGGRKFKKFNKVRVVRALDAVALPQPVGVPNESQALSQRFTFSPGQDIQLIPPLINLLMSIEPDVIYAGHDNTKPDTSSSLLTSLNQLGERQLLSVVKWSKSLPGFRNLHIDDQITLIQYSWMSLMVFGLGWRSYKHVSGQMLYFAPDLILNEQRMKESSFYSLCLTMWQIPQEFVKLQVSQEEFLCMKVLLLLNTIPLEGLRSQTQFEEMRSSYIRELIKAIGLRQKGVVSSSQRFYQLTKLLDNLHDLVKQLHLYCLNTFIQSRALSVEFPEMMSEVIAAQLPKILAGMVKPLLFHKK

As to `CC(COc1ccccc1)N(CCCl)Cc1ccccc1` (stereo not drawn), the Potency result in assay [1], in [2], in assay [3], in assay [4], in assay [5] and in assay [6] was “inactive” each time. For the same compound, the Potency result in assay [10], in assay [11], in assay [12], in assay [13] and in assay [14] was “inactive” in each case. For the same compound, the Potency was 43.3 µM (active) and inactive in [7]; 55 µM (active) and 61.1 µM (active) in [8]; 54.5 µM (active) in assay [9].

On to `COC(=O)/C=C/c1ccccc1`, for which the Potency result in assay [15], in [2], in [3], in assay [5], in [6] and in assay [17] was “inactive” each time. The Potency result in assay [8], in [9], in assay [10], in [18], in [11] and in assay [12] was “inactive” in each case. For the same compound, the Potency entry in assay [13] and in assay [14] was “inactive” each time. Further, the Potency result in assay [7] is “inactive and 21.7 µM (active)”. Further, in assay [16], the compound was classed as inactive.

Turning to `Nc1ccc2cc3ccccc3cc2c1`, the Potency result in assay [15], in assay [3], in assay [7], in assay [8], in assay [10] and in assay [11] was “inactive” each time. The Potency result in [12] and in assay [13] was “inactive” in each case. For the same compound, in assay [18], the Potency was 1.75 µM (active) and 13.7 µM (active).

For `CC(=O)CC(=O)Nc1ccc2[nH]c(=O)[nH]c2c1`, the Potency result in assay [15], in assay [2], in [3], in assay [4], in assay [5] and in assay [6] was “inactive” each time. Besides, the Potency entry in assay [7], in assay [8], in assay [9], in assay [10], in assay [18] and in assay [11] was “inactive” in each case. In addition, the Potency result in [12] and in assay [14] was “inactive” in each case.

As for `OCCN1CCNCC1`, the Potency entry in [15], in assay [3], in assay [4], in assay [5], in assay [6] and in [7] was “inactive” throughout. Also, the Potency entry in [8], in assay [9], in assay [10], in assay [18], in assay [11] and in assay [12] was “inactive” in each case. Besides, the Potency result in assay [13] and in [14] was “inactive” each time. Besides, the compound was called inactive in assay [16].

On to `CC(C)(C)NCC(O)COc1ccccc1OCC1CCCO1` (stereo not drawn), for which the Potency result in [15], in assay [2], in assay [3], in assay [4], in assay [5] and in assay [6] was “inactive” in each case. Besides, the Potency result in [8], in [9], in assay [10], in assay [18], in assay [11] and in [12] was “inactive” in each case. Moreover, the Potency result in [13] and in [14] was “inactive” throughout. In addition, the compound was classed as inactive in assay [16].
